Assay results: PubChem BioAssay
Values without a mark were called inactive. A call without a number means that no potency is given here. For some assays here: Potency and affinity values are given separately. Calls of active or inactive are those of the source. Unless noted, no rule for the calls is given here.

Legend:
[1] = antimalarial activity against Dd2 strain (AID 2302;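 active = growth inhibition above 50% at the single 2 µM test dose, taken to imply half-maximal potency below 2 µM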); settings: P. falciparum Dd2 in RBCs, LDH growth readout, 72 h; at 2 µM; active compounds read high
[2] = human hepatoma cell viability loss – ATP luminescence, cytotoxicity control for P. falciparum antimalarial project, primary screen (AID 2303;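 active = inhibition above 50%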); settings: HepG2 viability, 24-48 h, at 10 µM, active compounds read high
[3] = target: L-lactate dehydrogenase (Plasmodium falciparum (isolate CDC / Honduras)) (UniProt Q27743); assay: PfLDH activity inhibition – cell lysate, 3D7 strain, counter-screen for P. falciparum growth inhibition project (AID 2304); settings: P. falciparum 3D7 crude extract, LDH APAD/NBT absorbance; at 2 µM; active compounds read high
[4] = inhibition of 3D7 malaria parasite growth – strain 3D7 (AID 2306); settings: P. falciparum 3D7 erythrocytic growth, LDH absorbance, 72 h; at 2 µM; active compounds read high
[5] = target: Calcium-dependent protein kinase 1 (Plasmodium falciparum (isolate 3D7)) (UniProt P62344); assay: PfCDPK1 kinase inhibitors, biochemical, TCAMS library (AID 1159585; cut-off not given, nearly all actives have IC50 up to about 0.98 µM;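 also: inhibitors leave more ATP so luminescence rises with inhibition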); settings: recombinant PfCDPK1, Kinase-Glo ATP depletion luminescence
[6] = target: Plasmodium falciparum protein kinase 6 (PK6, PF3D7_1337100) (UniProt Q8IDW1); assay: PfPK6 kinase inhibitors, biochemical, TCAMS library (AID 1159586); settings: recombinant PfPK6, Kinase-Glo ATP depletion luminescence
[7] = target: Protein kinase 7 (PK7), Plasmodium falciparum 3D7 (PF3D7_0213400) (UniProt Q7YTF7); assay: inhibition of Plasmodium PK7 catalytic activity – biochemical, TCAMS antimalarial set, Kinase-Glo luminescence (AID 1159587); settings: recombinant PfPK7, Kinase-Glo ATP depletion luminescence
[8] = target: Calcium-dependent protein kinase 4 (Plasmodium falciparum (isolate 3D7)) (UniProt Q8IBS5); assay: PfCDPK4 kinase inhibitors, biochemical, TCAMS library (AID 1159588; cut-off not given, nearly all actives have IC50 up to about 0.91 µM); settings: recombinant PfCDPK4, Kinase-Glo ATP depletion luminescence
Sequence of Calcium-dependent protein kinase 4 (Plasmodium falciparum (isolate 3D7)) (Q8IBS5 whole entry, looked up): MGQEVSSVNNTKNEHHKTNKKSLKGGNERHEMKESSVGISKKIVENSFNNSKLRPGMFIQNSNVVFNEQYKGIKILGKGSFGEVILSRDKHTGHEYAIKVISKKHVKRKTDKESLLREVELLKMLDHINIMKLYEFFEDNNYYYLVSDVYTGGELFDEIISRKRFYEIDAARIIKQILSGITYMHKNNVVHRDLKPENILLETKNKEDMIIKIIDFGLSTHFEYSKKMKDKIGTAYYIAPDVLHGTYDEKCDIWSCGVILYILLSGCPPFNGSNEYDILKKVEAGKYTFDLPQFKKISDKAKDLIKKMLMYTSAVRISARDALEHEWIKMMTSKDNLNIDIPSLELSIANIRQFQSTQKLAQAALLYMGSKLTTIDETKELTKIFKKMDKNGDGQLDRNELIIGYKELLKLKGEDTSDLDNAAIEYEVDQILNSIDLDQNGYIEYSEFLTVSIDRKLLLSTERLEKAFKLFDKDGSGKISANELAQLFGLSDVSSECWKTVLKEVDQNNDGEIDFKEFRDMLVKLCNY

Sequence of Protein kinase 7 (PK7), Plasmodium falciparum 3D7 (PF3D7_0213400) (Q7YTF7 1-343): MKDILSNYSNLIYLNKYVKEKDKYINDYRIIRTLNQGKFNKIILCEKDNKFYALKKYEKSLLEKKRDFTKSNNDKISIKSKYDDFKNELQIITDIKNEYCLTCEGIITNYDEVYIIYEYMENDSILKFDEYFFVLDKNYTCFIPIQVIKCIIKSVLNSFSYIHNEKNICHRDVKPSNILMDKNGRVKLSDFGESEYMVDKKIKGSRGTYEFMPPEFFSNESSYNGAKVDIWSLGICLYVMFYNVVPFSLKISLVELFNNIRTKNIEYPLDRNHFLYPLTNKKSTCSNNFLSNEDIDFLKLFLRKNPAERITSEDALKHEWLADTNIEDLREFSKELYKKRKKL
Sequence of L-lactate dehydrogenase (Plasmodium falciparum (isolate CDC / Honduras)) (Q27743 whole entry, looked up): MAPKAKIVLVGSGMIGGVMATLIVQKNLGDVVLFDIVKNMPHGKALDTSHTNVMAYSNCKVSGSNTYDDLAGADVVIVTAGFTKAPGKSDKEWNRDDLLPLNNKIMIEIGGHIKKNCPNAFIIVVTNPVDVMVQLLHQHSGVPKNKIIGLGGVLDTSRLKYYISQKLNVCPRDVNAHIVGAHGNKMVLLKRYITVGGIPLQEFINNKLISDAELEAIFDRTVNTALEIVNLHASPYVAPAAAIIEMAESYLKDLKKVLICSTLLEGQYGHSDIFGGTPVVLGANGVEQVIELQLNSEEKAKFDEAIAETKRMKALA
Sequence of Plasmodium falciparum protein kinase 6 (PK6, PF3D7_1337100) (Q8IDW1 1-305): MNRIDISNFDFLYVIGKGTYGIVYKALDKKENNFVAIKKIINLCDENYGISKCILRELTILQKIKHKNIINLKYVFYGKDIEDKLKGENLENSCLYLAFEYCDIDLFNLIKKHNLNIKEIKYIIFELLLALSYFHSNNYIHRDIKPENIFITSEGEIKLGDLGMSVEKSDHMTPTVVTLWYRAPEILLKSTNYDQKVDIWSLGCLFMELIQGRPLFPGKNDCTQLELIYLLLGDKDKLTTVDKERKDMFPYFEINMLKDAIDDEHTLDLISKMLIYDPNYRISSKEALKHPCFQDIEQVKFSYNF
Sequence of Calcium-dependent protein kinase 1 (Plasmodium falciparum (isolate 3D7)) (P62344 whole entry, looked up): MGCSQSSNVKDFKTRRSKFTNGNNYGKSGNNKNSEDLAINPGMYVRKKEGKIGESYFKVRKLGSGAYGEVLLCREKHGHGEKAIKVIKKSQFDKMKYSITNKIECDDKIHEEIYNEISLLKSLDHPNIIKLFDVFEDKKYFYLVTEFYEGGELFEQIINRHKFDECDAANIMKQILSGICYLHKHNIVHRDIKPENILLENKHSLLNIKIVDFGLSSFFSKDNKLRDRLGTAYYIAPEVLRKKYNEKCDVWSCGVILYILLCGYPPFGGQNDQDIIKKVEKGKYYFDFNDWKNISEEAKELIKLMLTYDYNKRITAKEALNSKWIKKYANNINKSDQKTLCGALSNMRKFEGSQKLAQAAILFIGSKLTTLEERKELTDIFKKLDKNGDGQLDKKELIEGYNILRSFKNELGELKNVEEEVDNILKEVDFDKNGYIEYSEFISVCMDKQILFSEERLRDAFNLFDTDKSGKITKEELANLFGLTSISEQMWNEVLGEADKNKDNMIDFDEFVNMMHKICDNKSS

| Compound | growth inhibition [1] | inhibition [2] | inhibition [3] | growth inhibition [4] | outcome [5] | outcome [6] | outcome [7] | outcome [8] |
| --- | --- | --- | --- | --- | --- | --- | --- | --- |
| CCc1nc(N)nc(N)c1-c1ccccc1 | 1% | 53% (active) | -2% | 92% (active) | inactive | inactive | inactive | inactive |
| Cc1cnc(C(=O)Nc2cccc(-c3csc(-c4nc5ccccc5[nH]4)c3)c2)cn1 | 80% (active) | 31% | -1% | 98% (active) | inactive | inactive | inactive | inactive |
| COc1cc(C(=O)N2[C@@H](c3nccs3)[C@@H](C(=O)N(OC)C(C)c3ccccc3)C[C@@]2(CC(C)C)C(=O)OC(C)(C)C)ccc1C(C)(C)C (stereo not given in full) | 92% (active) | 12% | 5% | 92% (active) | inactive | inactive | inactive | inactive |
| COc1ccc2nccc([C@@H](O)CN3CCC(NCc4nc5ccc(F)cc5[nH]4)CC3)c2c1 | 4% | 20% | -2% | 100% (active) | inactive | inactive | inactive | inactive |
| O=c1n(CC2CCCCC2)c2cc(Cl)cc(OCCNc3ccncc3)c2n1CC1CCCCC1 | 64% (active) | 2% | -3% | 100% (active) | inactive | inactive | inactive | inactive |
| COc1cc(NC(=O)N2CCOC(CCN3CCC4(CCc5ccccc54)CC3)(c3ccc(Cl)c(Cl)c3)C2)cc(OC)c1 (stereo not given) | 50% (active) | 29% | 3% | 87% (active) | inactive | inactive | inactive | inactive |
| Oc1cc(Nc2ccnc3cc(-c4cccc(CN5CCOCC5)c4)ccc23)c(F)cc1Cl | 89% (active) | 12% | -4% | 100% (active) | inactive | inactive | inactive | inactive |
| CCOc1ccc2c(c1)OC(c1ccccc1)(C(F)(F)F)NC2=O (stereo not given) | 98% (active) | -7% | -2% | 100% (active) | inactive | inactive | inactive | inactive |
| O=C(Nc1ccc(-c2ccccc2)cc1)Nc1cccc(Cn2nc(Cl)c(N3CCNCC3)cc2=O)c1 | 79% (active) | 15% | -2% | 102% (active) | inactive | inactive | inactive | inactive |
| Oc1ccc(CCNCCCCCCNCCc2ccc(Cl)cc2)c(Cl)c1O | 30% | 23% | -7% | 100% (active) | inactive | inactive | inactive | inactive |
| COC(=O)c1cccc(CNCc2ccc(-c3ccc(-c4nc5c(C)cccc5[nH]4)cc3)cc2)c1 | 86% (active) | 17% | 3% | 102% (active) | inactive | inactive | inactive | inactive |
| Cc1cc2c(NC(=O)NC3CCN(CCc4cccc(Cl)c4)CC3)cccc2cn1 | 27% | 12% | -5% | 100% (active) | inactive | inactive | inactive | inactive |
| O=C(NOCCOc1ccccc1)c1ccccc1 | 0% | 0% | -1% | 98% (active) | inactive | inactive | inactive | inactive |
| CCCCCN1CCCN(Cc2cccc(NC(=O)c3ccc(Cl)c(Cl)c3)c2)CC1 | 28% | 30% | 0% | 89% (active) | inactive | inactive | inactive | inactive |
| CC(C)[C@H]1CC[C@H](C)C[C@@H]1OC(=O)N[C@@H](Cc1ccc(O)cc1)C(=O)NC1CCN(Cc2ccc(OCCCN(C)C)cc2)C1 (stereo not given in full) | 64% (active) | 27% | 4% | 99% (active) | inactive | inactive | inactive | inactive |
| CN1CCN(CC(=O)Nc2cccc(-c3ccc(-c4nc5ccc(C(F)(F)F)cc5[nH]4)cc3)c2)CC1 | 94% (active) | 37% | -3% | 102% (active) | inactive | inactive | inactive | inactive |
| O=c1[nH]c(NCCCCCN2CCC(c3c[nH]c4ccccc34)CC2)ncc1Cc1ccc(Cl)c(Cl)c1 | 8% | 21% | -4% | 94% (active) | inactive | inactive | inactive | inactive |
| Cc1noc(C)c1C(=O)N1CCc2cc3nccc(N4CCN5CCC[C@H]5C4)c3cc21 | 9% | 7% | -5% | 93% (active) | inactive | inactive | inactive | inactive |
| Cn1ccnc1CCC(=O)Nc1ccc(Cl)cc1C(=O)Nc1ccc(Cl)cc1 | 3% | 28% | 4% | 92% (active) | inactive | inactive | inactive | inactive |
| Cc1nc(-c2nc(NCCc3ccncc3)ncc2-c2ccsc2)sc1C | 87% (active) | 10% | -1% | 92% (active) | inactive | inactive | inactive | inactive |

| Compound | growth inhibition [1] | inhibition [2] | inhibition [3] | growth inhibition [4] | outcome [5] | outcome [6] | outcome [7] | outcome [8] |
| --- | --- | --- | --- | --- | --- | --- | --- | --- |
| Cc1ccc(CNC(=O)c2cnc(N3CCN(c4ccncc4)CC3)c(Cl)c2)cc1 | 6% | 27% | -3% | 92% (active) | inactive | inactive | inactive | inactive |
| C[C@@H](N=C(Nc1ccc(C#N)cc1O)Nc1ccccc1Cl)c1ccc(Br)cc1 | 70% (active) | 33% | 0% | 98% (active) | inactive | inactive | inactive | inactive |
| COc1ccc(Br)cc1/C=C/C(=O)Nc1cccc(C2CCN(C)CC2)c1 | 37% | 44% | -2% | 95% (active) | inactive | inactive | inactive | inactive |
| O=C(N[C@@H](CC1CCCCC1)C(=O)NCc1cccc2ccccc12)c1ccc(O)c(-c2ccc(Cl)c(Cl)c2)c1 | 99% (active) | -9% | 2% | 97% (active) | inactive | inactive | inactive | inactive |
| CC(C)c1ccc(NS(=O)(=O)c2cccc(C(=O)NC3CCN(CC4CCCCC4)CC3)c2)cc1 | 69% (active) | 71% (active) | 0% | 93% (active) | inactive | inactive | inactive | inactive |
| Cc1cc(Nc2ccc(Cl)c(Cl)c2)n2nc(C)nc2n1 | 97% (active) | 6% | -4% | 97% (active) | inactive | inactive | inactive | inactive |
| COc1ccc(Nc2nc(NC3CCN(Cc4ccccc4)CC3)cc(-c3ccncc3)n2)cc1 | 40% | 26% | 0% | 88% (active) | inactive | inactive | inactive | inactive |
| CCC(CCON1C(N)=NC(N)=NC1(C)C)c1ccc(Cl)c(Cl)c1 (stereo not given) | 98% (active) | 68% (active) | -7% | 94% (active) | inactive | inactive | inactive | inactive |
| CC(CN(C)C)C(=O)Nc1cccc(-c2ccc(-c3nc4ccc(C(F)(F)F)cc4[nH]3)cc2)c1 (stereo not given) | 97% (active) | 26% | -2% | 99% (active) | inactive | inactive | inactive | inactive |
| COc1ccc(C(=O)Nc2ccc(Nc3nc(C)cc(N(C)C)n3)cc2)c(OC)c1 | 72% (active) | 34% | 0% | 100% (active) | inactive | inactive | inactive | inactive |
| CCOc1ccc2c(NN=Cc3c4ccccc4cc4ccccc34)cc(C)nc2c1 | 94% (active) | -4% | 0% | 90% (active) | inactive | inactive | inactive | inactive |
| Cc1cccc(CNc2nc(C)cc(N[C@@H](CC(C)C)C(=O)NCc3cccc(F)c3)n2)c1 | 32% | 13% | -3% | 91% (active) | inactive | inactive | inactive | inactive |
| O=C(Nc1ccc(OC2CCN(Cc3ccccc3)CC2)c(Cl)c1)c1ccco1 | 96% (active) | 8% | 6% | 96% (active) | inactive | inactive | inactive | inactive |
| CCOc1cc(Cc2cnc(N)nc2N)cc(OCC)c1O | -1% | 6% | 3% | 89% (active) | inactive | inactive | inactive | inactive |
| FC(F)(F)c1ccc2nc(-c3cccc(-c4ccc(CNCCc5ccncc5)cc4)c3)[nH]c2c1 | 100% (active) | 23% | -1% | 99% (active) | inactive | inactive | inactive | inactive |
| OCCOCn1cnc2cnc(N[C@H]3OC[C@H](O)[C@@H](O)[C@@H]3O)nc21 | -2% | 42% | 0% | 82% (active) | inactive | inactive | inactive | inactive |
| COc1cccc(-c2nn(C)c3sc(C(=O)Nc4cccnc4)cc23)c1 | 34% | 1% | -2% | 86% (active) | inactive | inactive | inactive | inactive |
| Cc1cccc2[nH]c(-c3ccc(-c4ccc(NC(=O)Nc5ccc(Cl)c(Cl)c5)cc4)cc3)nc12 | 100% (active) | 37% | 0% | 101% (active) | inactive | inactive | inactive | inactive |
| CCOc1ccc2nc(-c3ccccc3)cc(NN=Cc3ccncc3)c2c1 | 101% (active) | 19% | 0% | 102% (active) | inactive | inactive | inactive | inactive |
| COc1cc(NC(=O)c2ccc3c(=O)n(Cc4ccccc4)c(=S)[nH]c3c2)cc(OC)c1OC | 47% | 6% | -3% | 94% (active) | inactive | inactive | inactive | inactive |
